Over roughly 140,000 sequences, “enrichment ratio after two sorts for PhoP signalling” has its median near 0; the highest 2% begin near 11. This is one part of a sample in which the highest values are shown more often than they occur.
B1: PhoQ; a variant is named by its letters at X, in order, P23837 (parent)
chain: MKKLLRLFFPLSLRVRFLLATAAVVLVLSLAYGMVALIGYSVSFDKTTFRLLRGESNLFYTLAKWENNKLHVELPENIDKQSPTMTLIYDENGQLLWAQRDVPWLMKMIQPDWLKSNGFHEIEADVNDTSLLLSGDHSIQQQLQEVREDDDDAEMTHSVAVNVYPATSRMPKLTIVVVDTIPVELKSSYMVWSWFIYVLSANLLLVIPLLWVAAWWSLRPIEALAKEVRELEEHNRELLNPATTRELTSLVRNLNRLLKSERERYDKYRTTLTDLTHSLKTPLXXLQXXLRSLRSEKMSVSDAEPVMLEQISRISQQIGYYLHRASMRGGTLLSRELHPVAPLLDNLTSALNKVYQRKGVNISLDISPEISFVGEQNDFVEVMGNVLDNACKYCLEFVEISARQTDEHLYIVVEDDGPGIPLSKREVIFDRGQRVDTLRPGQGVGLAVAREITEQYEGKIVAGESMLGGARMEVIFGRQHSAPKDE

Variants of: B1
Test: enrichment ratio after two sorts for PhoP signalling (ratio (wild type AVST 3.29)); higher = more functional
Conditions: with PhoP (E. coli)

Point of comparison: AKLF, enrichment ratio 7.81. Against it:
- IYAV — lower, ≤ 0.25
- IMHI — lower, ≤ 0.25
- VVLM — lower, 3.83
- DISV — lower, ≤ 0.25
- ASKR — lower, ≤ 0.25
- NKAS — lower, ≤ 0.25
- ETLP — lower, ≤ 0.25
- QAKK — lower, ≤ 0.25
- YNYA — lower, ≤ 0.25
- WNDE — lower, ≤ 0.25
- QAYI — higher, 8.06
- FFMI — lower, ≤ 0.25
- KAYV — lower, ≤ 0.25
- QAYV — higher, 12.6
- QGMW — lower, ≤ 0.25
- QGMI — higher, 19.9
- WHSE — lower, ≤ 0.25
- PFWH — lower, ≤ 0.25
- WKDV — lower, ≤ 0.25
- GNLA — lower, 7.72
- GNLT — higher, 16.5
- GNHF — lower, ≤ 0.25
- GNNT — lower, ≤ 0.25
- GNYI — lower, ≤ 0.25
- GTCK — lower, ≤ 0.25
- GTCA — lower, ≤ 0.25
- GTCI — higher, 11.7
- GNCI — higher, 14.4
- DCAI — lower, ≤ 0.25
- WVLT — lower, ≤ 0.25
- WFHM — lower, ≤ 0.25
- TILT — lower, 2.41
- RNAL — lower, ≤ 0.25
- MLVQ — lower, ≤ 0.25
- VEVV — lower, 2.45
- YEIT — lower, ≤ 0.25
- KFTH — lower, ≤ 0.25
- SGCH — higher, 8.61
- SGFH — lower, ≤ 0.25
- NGCC — lower, ≤ 0.25
- FGCC — higher, 13.2
- QGCC — lower, ≤ 0.25
- AICC — lower, 5.26
- GGCC — lower, 1.09
- HGCC — lower, ≤ 0.25
- TGCC — higher, 21.5
- AGCC — higher, 16.1
- SGCC — higher, 14.2
- FGCH — lower, ≤ 0.25
- EIKT — lower, ≤ 0.25
- ELGV — lower, ≤ 0.25
- GQWY — lower, ≤ 0.25
- AMER — lower, ≤ 0.25
- SFYL — lower, ≤ 0.25
- SREH — lower, ≤ 0.25
- GSFE — lower, ≤ 0.25
- CYLP — lower, ≤ 0.25
- LTCC — lower, ≤ 0.25
- FDCC — lower, ≤ 0.25
- TDCC — higher, 12.6
- FVLE — lower, ≤ 0.25
- KTTE — lower, ≤ 0.25
- PKGP — lower, 4.39
- ADLF — lower, ≤ 0.25
- QCLF — lower, ≤ 0.25
- SPLF — lower, ≤ 0.25
- KYLF — lower, ≤ 0.25
- STLF — higher, 14.6
- HKLF — lower, ≤ 0.25
- FQLF — lower, 6.28
- KCLF — lower, ≤ 0.25
- TKLF — higher, 18
- AQLF — higher, 15.8
- GCLF — higher, 13.2
- LCCL — lower, ≤ 0.25
- GKCT — lower, ≤ 0.25
- RRGY — lower, ≤ 0.25
- FMSK — lower, ≤ 0.25
- SQLF — higher, 12.6
- DPLF — lower, ≤ 0.25
- YTLF — lower, 6.76
- EQLF — lower, ≤ 0.25
- GYLF — lower, ≤ 0.25
- TTLF — lower, 4.92
- SRLF — lower, ≤ 0.25
- SLLF — lower, 0.885
- ATLF — higher, 13.9
- AILF — lower, 2.9
- GTLF — higher, 11.4
- SELF — higher, 13.1
- YMKT — lower, ≤ 0.25
- QAAW — lower, ≤ 0.25
- WQED — lower, ≤ 0.25
- NQDM — lower, ≤ 0.25
- IYQN — lower, ≤ 0.25
- DQIN — lower, ≤ 0.25
- HPPT — lower, ≤ 0.25
- DIGD — lower, ≤ 0.25
- NQMS — lower, ≤ 0.25
- SITR — higher, 11.4
- SQMK — lower, ≤ 0.25
- KYSK — lower, ≤ 0.25
- KYTR — lower, ≤ 0.25
- STMK — higher, 9.3
- EQMS — lower, ≤ 0.25
- SIGR — lower, 1.85
- SISR — lower, 6.33
- SIMK — higher, 28.9
- SQMS — higher, 17.9
- SISK — higher, 12.1
- DTPY — lower, ≤ 0.25
- IRAT — lower, ≤ 0.25
- KYIW — lower, ≤ 0.25
- VAVA — lower, ≤ 0.25
- AHMQ — lower, ≤ 0.25
- IGMY — lower, ≤ 0.25
- KQNT — lower, ≤ 0.25
- QIGW — lower, ≤ 0.25
- SITA — higher, 20
- SQTI — higher, 13.3
- SILA — higher, 16.9
- KYLA — lower, ≤ 0.25
- SQTA — lower, 0.808
- SIGD — lower, 7.24
- SIDW — lower, ≤ 0.25
- SFTI — lower, ≤ 0.25
- SITS — higher, 11.6
- SIFA — lower, ≤ 0.25
- KYTA — lower, ≤ 0.25
- KYTS — lower, ≤ 0.25
- AKHI — lower, ≤ 0.25
- WPAY — lower, ≤ 0.25
- GVTN — lower, ≤ 0.25
- NYMC — lower, ≤ 0.25
- ICGD — lower, ≤ 0.25
- LGEW — lower, ≤ 0.25
- SQAN — lower, 6.83
- EDDL — lower, ≤ 0.25
- SIKQ — lower, ≤ 0.25
- KYSA — lower, ≤ 0.25
- FQTS — lower, ≤ 0.25
- SSTI — higher, 13.8
- SISA — higher, 11.9
- KYMS — lower, ≤ 0.25
- SIYI — lower, ≤ 0.25
- SSLY — higher, 8.15
- KSTS — lower, ≤ 0.25
- SIMS — higher, 12.1
- SSWI — lower, 2.38
- SQTS — higher, 11.8
- DYKN — lower, ≤ 0.25
- KNRG — lower, ≤ 0.25
- IQKG — lower, ≤ 0.25
- SNAN — lower, 6.54
- EFAY — lower, ≤ 0.25
- IQTC — lower, ≤ 0.25
- SPWD — lower, ≤ 0.25
- SQTC — higher, 20.9
- SITI — higher, 19.7
- WIAK — lower, ≤ 0.25
- KYWD — lower, ≤ 0.25
- SIAK — higher, 11.2
- KYTI — lower, ≤ 0.25
- NQTC — lower, ≤ 0.25
- KYAK — lower, ≤ 0.25
- SILY — lower, ≤ 0.25
- SIWD — higher, 14
- ELMG — lower, ≤ 0.25
- HETM — lower, ≤ 0.25
- NFED — lower, ≤ 0.25
- DCAY — lower, ≤ 0.25
- KYSH — lower, ≤ 0.25
- QGAE — lower, ≤ 0.25
- FIVP — lower, ≤ 0.25
- FWLL — lower, ≤ 0.25
- PSSI — lower, ≤ 0.25
- QLYR — lower, 0.63
- YEWP — lower, ≤ 0.25
- IVFG — lower, ≤ 0.25
- SWMS — lower, ≤ 0.25
- STMS — higher, 15.6
- SPMS — lower, ≤ 0.25
- NWMF — lower, ≤ 0.25
- TGSQ — higher, 25.1
- AGSQ — higher, 12.9
- AGSR — lower, ≤ 0.25
- RGSQ — lower, ≤ 0.25
- AGGK — lower, ≤ 0.25
- NGSQ — lower, ≤ 0.25
- LDTG — lower, ≤ 0.25
- DEHI — lower, ≤ 0.25
- FAGW — lower, ≤ 0.25
- HEIN — lower, ≤ 0.25
- EYTQ — lower, ≤ 0.25
